The campaign covered roughly 2,100 compounds. About 320 (15%) were called active. Not shown: some 52% with an inconclusive outcome. Calls follow the shape of the dose curve; as a rule, active = well fitted cell-killing curve with a large enough effect; inconclusive = small, poorly fitted or top-dose-only effect, or effect the other way; inactive = flat fitted curve, though single readings scatter. Some of the results follow. Entries that show only a call come without a potency.
Experiment: Viability Counterscreen for CMV-Luciferase Assay of Inhibitors of ATXN expression; also: nearly all actives have a fitted effect of over 55% in size
Conditions: HEK-293 CMV-luciferase cells viability, protease fluorescence, 24 h
From the text: PI: Daniel Scoles Ph.D. University of Utah School of Medicine, Salt Lake City, Utah MLPCN Grant: NS073009 Spinocerebellar ataxia type 2 (SCA2) is a multisystem neurodegenerative disease caused by a dominantly acting mutation leading to expansion of a polyQ domain in the ataxin-2 protein (ATXN2). SCA2 patients develop progressive ataxia and later lose function in other neuronal systems. Prominent parkinsonian signs develop in some patients. Like many neurodegenerative disorders, no symptomatic or disease-modifying treatments are known. The primary objective of the proposed research is to identify compounds inhibiting ATXN2 expression and to test them for efficacy in SCA2 mouse models. We have developed a cell-based assay paired with an in vivo mouse model using identical luciferase expression constructs. This approach takes advantage of an ATXN2-luciferase transgene, with the luciferase gene flanked by the upstream and downstream portions of the ATXN2 gene. Here we describe a 5-7 dose quantitative high thoroughput screen (qHTS) for compounds lowering ATXN2 expression. We screened the NIH Molecular Libraries Small Molecule Repository (MLSMR) and NCGC's mechanistically annotated (MIPE) and drug repurposing (NPC) collections of compounds for lowering expression of an ATXN2-luciferase reporter in HEK-293 cells. The assay is a multiplexed cell viability assay to ensure target reduction in the absence of cytotoxicity. Secondary qHTS assays included a CMV-luciferase reporter expressed in HEK-293 cells as well as a biochemical assay using recombinant luciferase to detect inhibitors of the reporter enzyme. Compounds that inhibit ATXN2 expression but is not cytotoxic were selected for confirmatory and secondary screens.
PROTOCOL TABLE (as described by Inglese J, Shamu CE and Guy RK. 2007) SEQUENCE No. (e.g., 1, 2, 3, etc.); […] (e.g., Cells, Incubation, Reagent, etc.); VALUE; DESCRIPTION. 1; Cells; 4 uL; white, solid bottom, 1536-well Greiner assay plate. 2; Incubation; 2 hr; 37 degree C in 5% humidified CO2. 3; Compounds; 23 nL; Kalypsis pintool (Wako USA) equipped with a 1536-well pin head. 4; Incubation; 24 hr; 37 degree C in 5% humidfified CO2. 5; Reagent; 1 uL; Gly-Phe-7-Amino-4-trifluoromethylcoumarin. 6; Incubation; 30 min; 37 degree C in 5% humidfified CO2. 7; Detection; Fluorescence; Viewlux plate reader (PerkinElmer). 8; Reagent; 3 uL; SteadyGlo luciferase solution (Promega). 9; Incubation; 5 min; room temperature. 10; Detection; Luminescence; ViewLux plate reader (PerkinElmer). NOTES (numbers refer to Sequence numbers above) 1. HEK-293 cells expressing CMV-luciferase reporter (designated as SC cells) were suspended in phenol-red free DMEM and dispensed in assay plates using a Multidrop Combi dispenser (Thermo Fisher Scientific). 2. Assay plates were incubated. Evaporation was prevented by covering assay plates with metal lids containing holes to allow gas diffusion. 3. Compounds were added in a dose response manner with the final concentrations of 57, 11.4, 2.28, 0.46, 0.091, 0.018, 0.0037 uM. Vehicle-only plates, with DMSO being pin-transferred to columns 5-48, were inserted uniformly at the beginning and the end of each library to monitor and record any shifts in assay performance. 5. 125 uM Gly-Phe-7-Amino-4-trifluoromethylcoumarin (MP Biomedicals) working concentration was used at a final concentration of 25 uM. 7. To assess cell viability; the assay plates were read using the ViewLux high-throughput CCD imager (PerkinElmer), wherein single end-point fluorescence measurement was acquired (excitation 405/10; emission 540/25 nm). 8. Detection reagent SteadyGlo Luciferase (Promega) was added to the assay plate. 10. Luminescence is then measured on the ViewLux imager equipped with a clear emission filter using a 2 sec exposure. […]
Potency is read from the fitted curve at half-maximal effect.

Compound | Potency
Cc1c(N/N=C(\C#N)C(=O)c2ccc(Cl)cc2)c(=O)n(-c2ccccc2)n1C | 2.51 µM (active)
COc1cccc(/C=N/NC(=O)CC(C)O)c1OC/C=C/c1ccccc1 (stereo not drawn) | inactive
Cc1ccc(C)c(S(=O)(=O)N2CCN(c3ncnc4sccc34)CC2)c1 | inactive
O=C(N/N=C/c1cc(Br)ccc1O)c1ccncc1 | inactive
CCN(CC)CCC(c1ccc2c(c1)OCO2)c1c(OC)cc(OC)c2c(-c3ccccc3)cc(=O)oc12 (stereo not drawn) | 17.8 µM (active)
COc1ccccc1-c1ccc2c(c1)C(C)(Cc1cccc(F)c1)C(=O)N2 (stereo not drawn) | inactive
COc1ccc(CCCNC(=O)C2Cc3c(-c4cccc(NC(C)=O)c4)ccnc3O2)cc1 (stereo not drawn) | inactive
O=C(NC(Nc1nc2ccc([N+](=O)[O-])cc2s1)(C(F)(F)F)C(F)(F)F)c1ccccc1 | 0.562 µM (active)
c1ccc(COc2ncnc3c2ncn3CCCN2CCN(Cc3cccc4ccccc34)CC2)cc1 | 25.1 µM (active)
CCc1c(C)nc2ncnn2c1N1CCC(C(=O)Nc2ccc(C)cc2)CC1 | inactive
Cc1ccc(C)c(CN2CCC(CNC(=O)Nc3ccc(C)c(C)c3)CC2)c1 | inactive
O=C(Nc1cccc(Br)c1)c1ccc(Cl)c(S(=O)(=O)N2CCOCC2)c1 | inactive
CC1(C)Cc2c(ccc3ccccc23)C2=C(C(=O)N3CCCC3)C(=O)C(=O)N21 | inactive
O=[N+]([O-])c1ccccc1S(=O)(=O)Nc1cccc2cccnc12 | 11.2 µM (active)
CCCOCc1ccc(O)c2ncccc12 | inactive
c1nc(CCO[C@H]2CCCCO2)cc2cc3c(cc12)OCO3 | inactive
O=C(COC(=O)c1cc([N+](=O)[O-])ccc1N1CCOCC1)Nc1ccc(Cl)cn1 | 14.1 µM (active)
CCCCC1C(=O)CC[C@H]2[C@@H]1CC(=O)[C@@H]2C/C=C\CCCC(=O)O (stereo partly drawn) | inactive
O=C(CSc1nnnn1-c1ccccc1)Nc1nsc(-c2ccccc2)n1 | inactive
Cc1cc(C(=O)CN2C(=O)c3ccccc3S2(=O)=O)c(C)n1C(C)C | inactive
CC(SC(C)C(=O)NN=Cc1cccc(Cl)c1)C(=O)NN=Cc1cccc(Cl)c1 (stereo not drawn) | inactive

Compound | Potency
O=C1CN(C(=O)c2c(F)cccc2F)C(c2ccc(F)cc2)c2cc(Br)ccc2N1 (stereo not drawn) | inactive
Clc1ccccc1C(c1ccccc1)(c1ccccc1)n1ccnc1 | inactive
CCc1ccc(C(O)c2ncc(-c3cccc(C(F)(F)F)c3)[nH]2)cc1 (stereo not drawn) | inactive
CCN1c2ccccc2NC2N=C(OC)C(c3ccccc3)C21 (stereo not drawn) | 12.6 µM (active)
CCCCOc1ccc(NC2=NC3(CCCC3)N=C(N)N2)cc1 | inactive
COc1ccc(C)cc1NC(=O)COC(=O)c1c(C)nn(-c2ccccc2)c1C | inactive
CCc1ccc(-c2nc(CS(=O)CC(=O)NCc3ccco3)c(C)o2)cc1 (stereo not drawn) | inactive
O=C(c1cccc(Cl)c1)c1nn(-c2ccccc2)c(=O)cc1C(F)(F)F | 22.4 µM (active)
NC(N)=N/N=C/c1ccc2cccc(OCc3ccccc3)c2n1 | 14.1 µM (active)
Cc1ccc2cc(C#N)c(N3CCN(C(=O)c4ccccc4)CC3)nc2c1 | inactive
CCOC(=O)N1CCN(c2ccnc3cc(Cl)ccc23)CC1 | inactive
O=C(Nc1nc(NC(=O)c2ccco2)n(-c2ccccc2)n1)c1ccccc1 | 12.6 µM (active)
CC(=O)N1c2ccc(S(=O)(=O)N3CCC(C(=O)Nc4cccc(C(F)(F)F)c4)CC3)cc2CC1C (stereo not drawn) | inactive
O=C(CCN1C(=O)C2CC=CCC2C1=O)Nc1nc(-c2ccc(F)c(F)c2)cs1 (stereo not drawn) | inactive
CCc1noc(C)c1C(=O)N1CCSC1=Nc1cccc(Cl)c1C | inactive
CCN(CC)CCNC(=O)c1ccc(NC(=O)c2ccccc2-c2ccc(C(F)(F)F)cc2)cc1 | inactive
CN(C)CCNc1cccc2sc3ccc(O)cc3c(=O)c12 | 12.6 µM (active)
O=C(/C=C\c1ccccc1)NCC(=O)N/N=C/c1ccc(O)cc1O | 10 µM (active)
Cn1nccc1C(=O)N1CCCC(C(=O)c2cccc3ccccc23)C1 (stereo not drawn) | inactive
COC1=C(C)C(O)=C(C(=O)/C=C/c2ccccc2)C(=O)C1(C)C | inactive
O=[N+]([O-])c1cc(CN2CCN(c3ccccc3)CC2)c(O)c2ncccc12 | 11.2 µM (active)

Compound | Potency
COc1ccccc1Cc1c(-c2ccco2)nc2c(C)cc(Br)cn12 | 8.91 µM (active)
COc1ccc(C(=O)N/N=C/c2ccc(N(C)c3ccccc3)cc2)cc1 | inactive
COc1ccc(N(CC(=O)N2CCN(c3ccc(Cl)cc3)CC2)S(=O)(=O)c2c(C)n[nH]c2C)cc1 | inactive
CN(CCOc1ccc(Br)cc1)CC(O)COc1ccc(C#N)cc1 (stereo not drawn) | inactive
COc1cccc(C2CC(c3c(-c4ccccc4)c4cc(Cl)ccc4[nH]c3=O)=NN2S(C)(=O)=O)c1OC (stereo not drawn) | inactive
Cc1ccc(/C=C2\SC(=S)N(CCCC(=O)Nc3cc(C)on3)C2=O)cc1 | inactive
CCc1nc2ccccc2c(C(=O)OCC(=O)Nc2ccc(NC(C)=O)cc2)c1C | inactive
Oc1ccc(Cl)c2cccnc12 | inactive
Cc1noc2ncnc(N3CCN(c4cccc(Cl)c4)CC3)c12 | inactive
C[C@@H](CN1C2=NC[C@H](Cc3ccccc3)N2C[C@H]1Cc1ccc(O)cc1)NC(=O)CCC1CCCCC1 | 17.8 µM (active)
Fc1ccc(Nc2nnc(C(F)(F)F)s2)cc1Cl | 28.2 µM (active)
Cc1cc(OCC(=O)Nc2ccc(Br)cc2)cc2c1C(=O)CC(C)(C)O2 | inactive
O=C1/C(=C\c2cc(Cl)c(O)c(Cl)c2)SC(=S)N1Cc1ccccc1 | inactive
O=c1c2c(nc3c(-c4cccc(Br)c4)c[nH]n13)CCCC2 | 10 µM (active)
CC1(C(=O)NCc2cccc(C(F)(F)F)c2)CCN1Cc1ccc(-c2ccccc2)o1 (stereo not drawn) | inactive
COc1cc(C#Cc2c(-c3cncn3C)n(C)c3ccc(-c4cnc(N5CCOCC5)nc4)cc23)cc(OC)c1 | inactive
COc1cc2c(C(=O)N3CCOCC3)c(CSc3ccccc3)n(C)c2cc1Br | inactive
O=C(Nc1ccc(N2CCN(C(=O)c3ccco3)CC2)c(Cl)c1)c1cccs1 | 28.2 µM (active)
Cn1c(S(=O)(=O)c2ccc([N+](=O)[O-])cc2)nc(Br)c1Br | inactive
CN1C(=O)/C(=C\c2ccccc2F)Sc2ccc(C(=O)NC3CCN(Cc4ccccc4)CC3)cc21 | inactive
CCC(C)(C)c1ccc(Oc2ccc(N)cc2)cc1 | inactive
